Data published in PubChem BioAssay (Tox21).
The source made the active and inactive calls. Unless noted, calls come from the whole dose curve; as a rule, active = well fitted curve in the direction sought with a large enough effect in the repeat runs; inconclusive = weak or mixed curves; inactive = no such curve, though single readings can be large; an effect the other way counts as inactive or inconclusive.

Key:
[1] = qHTS assay for identifying genotoxic compounds that show differential cytotoxicity against isogenic chicken DT40 cell lines with known DNA damage response pathways - wild type cell line (AID 743012); note: nearly all actives have a fitted effect of over 60% in size; note: potency is the fitted concentration of half-maximal effect
Method in brief: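 Endpoint: CellTiter-Glo luminescence, 30 min RT. Cells: wild type DT40, 300/well. Exposure: compounds in DMSO, 40 h, 37 C/5% CO2, after ~0.5 h pre-incubation.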

[2] = qHTS assay for identifying genotoxic compounds that show differential cytotoxicity against isogenic chicken DT40 cell lines with known DNA damage response pathways - Rev3 mutant cell line (AID 743014); note: nearly all actives have a fitted effect of over 55% in size; note: potency is the fitted concentration of half-maximal effect
[3] = qHTS assay to identify small molecule antagonists of the androgen receptor (AR) signaling pathway - cell viability counter screen (AID 743033; note: nearly all actives have a fitted effect of over 45% in size; note: potency is the fitted concentration of half-maximal effect)
[4] = qHTS assay to identify small molecule antagonists of the androgen receptor (AR) signaling pathway using the MDA cell line - cell viability counter screen (AID 743041; note: nearly all actives have a fitted effect of over 45% in size; note: potency is the fitted concentration of half-maximal effect)
Method in brief: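 In this qHTS counter assay, fluorescence intensity after CellTiter-Fluor addition indicated viability of MDA-kb2 AR-luc cells given compounds and R1881 for 16 h at 37C.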

[5] = qHTS assay to identify small molecule antagonists of the thyroid receptor (TR) signaling pathway - cell viability counter screen (AID 743064); note: nearly all actives have a fitted effect of over 50% in size; note: potency is the fitted concentration of half-maximal effect
Method in brief: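 Compounds were tested on GH3.TRE-Luc cells in the presence of T3 at 1 nM final. Following 23.5 h at 37 °C, cell viability was quantified by CellTiter-Fluor.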

[6] = qHTS assay to identify small molecule antagonists of the thyroid receptor (TR) signaling pathway (AID 743065); note: nearly all actives have a fitted effect of over 55% in size; note: potency is the fitted concentration of half-maximal effect
Method in brief: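 GH3.TRE-Luc rat pituitary cells carrying two TR response elements driving luciferase were plated for 4 h, given compound plus 1 nM T3 (final), and incubated 23.5 h at 37 C. ONE-Glo luminescence measured reporter inhibition; CellTiter-Fluor fluorescence tracked cytotoxicity.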

[7] = system: thyroid hormone receptor (rat, GH3 cells); test: qHTS assay to identify small molecule agonists of the thyroid receptor (TR) signaling pathway (AID 743066; calls by dose curve)
[8] = qHTS assay to identify small molecule antagonists of the estrogen receptor alpha (ER-alpha) signaling pathway - cell viability counter screen (AID 743074; calls by dose curve;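 note: HEK293 cells carrying ER-alpha-UAS-bla reporter stimulated with 17beta-estradiol; nearly all actives have a fitted effect of over 45% in size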; note: potency is the fitted concentration of half-maximal effect)
[9] = target: Estrogen receptor (Homo sapiens) (UniProt P03372); test: qHTS assay to identify small molecule agonists of the estrogen receptor alpha (ER-alpha) signaling pathway (AID 743075; calls by dose curve;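 note: HEK293 GripTite cells with ER-alpha and UAS-driven beta-lactamase reporter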; note: potency is the fitted concentration of half-maximal effect)
Sequence of Estrogen receptor (Homo sapiens) (P03372 whole entry, looked up): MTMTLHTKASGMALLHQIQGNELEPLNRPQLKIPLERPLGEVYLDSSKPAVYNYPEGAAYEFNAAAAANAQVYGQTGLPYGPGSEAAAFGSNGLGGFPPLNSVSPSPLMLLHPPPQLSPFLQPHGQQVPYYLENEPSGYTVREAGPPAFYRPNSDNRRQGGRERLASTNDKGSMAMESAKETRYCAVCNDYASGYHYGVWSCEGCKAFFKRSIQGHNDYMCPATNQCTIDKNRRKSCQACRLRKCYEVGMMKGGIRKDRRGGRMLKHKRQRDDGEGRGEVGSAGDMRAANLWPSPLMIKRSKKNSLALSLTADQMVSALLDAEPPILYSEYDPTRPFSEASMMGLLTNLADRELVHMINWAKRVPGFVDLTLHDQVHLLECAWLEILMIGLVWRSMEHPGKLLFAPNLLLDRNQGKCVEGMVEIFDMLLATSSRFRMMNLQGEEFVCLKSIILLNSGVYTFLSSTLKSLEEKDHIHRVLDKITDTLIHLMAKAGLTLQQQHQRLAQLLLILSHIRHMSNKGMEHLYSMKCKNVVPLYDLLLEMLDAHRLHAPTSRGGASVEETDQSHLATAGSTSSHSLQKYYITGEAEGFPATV

[10] = qHTS assay to identify small molecule antagonists of the estrogen receptor alpha (ER-alpha) signaling pathway using the BG1 cell line - cell viability counter screen (AID 743081);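 note: compound given together with 17beta-estradiol as the ER stimulus; nearly all actives have a fitted effect of over 45% in size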; note: potency is the fitted concentration of half-maximal effect
[11] = target: Aromatase (Homo sapiens) (UniProt P11511); test: qHTS assay to identify aromatase inhibitors (AID 743083); note: nearly all actives have a fitted effect of over 55% in size; note: potency is the fitted concentration of half-maximal effect
Sequence of Aromatase (Homo sapiens) (P11511 whole entry, looked up): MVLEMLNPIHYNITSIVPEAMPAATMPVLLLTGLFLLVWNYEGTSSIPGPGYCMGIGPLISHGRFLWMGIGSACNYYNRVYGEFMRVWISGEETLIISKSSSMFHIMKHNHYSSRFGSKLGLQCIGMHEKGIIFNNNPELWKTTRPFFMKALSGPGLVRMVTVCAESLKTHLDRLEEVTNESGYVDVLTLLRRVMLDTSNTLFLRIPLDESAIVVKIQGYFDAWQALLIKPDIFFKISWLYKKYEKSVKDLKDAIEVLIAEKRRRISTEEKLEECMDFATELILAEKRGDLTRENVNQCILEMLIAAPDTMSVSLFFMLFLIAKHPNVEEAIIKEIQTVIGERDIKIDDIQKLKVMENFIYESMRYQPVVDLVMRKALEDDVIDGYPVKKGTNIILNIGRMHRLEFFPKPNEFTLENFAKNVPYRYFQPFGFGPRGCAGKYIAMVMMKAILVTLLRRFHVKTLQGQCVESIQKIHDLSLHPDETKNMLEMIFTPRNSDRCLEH

[12] = qHTS assay to identify aromatase inhibitors - cell viability counter screen (AID 743084);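 note: cells stimulated with testosterone during compound exposure; nearly all actives have a fitted effect of over 55% in size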; note: potency is the fitted concentration of half-maximal effect
[13] = qHTS assay for identifying genotoxic compounds that show differential cytotoxicity against isogenic chicken DT40 cell lines with known DNA damage response pathways - Rad54/Ku70 mutant cell line (AID 743015); note: potency is the fitted concentration of half-maximal effect; nearly all actives have a fitted effect of over 60% in size
[14] = target: Estrogen receptor (Homo sapiens) (UniProt P03372); test: qHTS assay to identify small molecule antagonists of the estrogen receptor alpha (ER-alpha) signaling pathway (AID 743069; active = well fitted curve in the direction sought with a large enough effect in the signal ratio in the repeat runs, not every such curve was filed as active; inconclusive = weak or mixed curves, or effect the other way; inactive = no such curve, though single readings can be large or run the other way; the % refers to the signal ratio; note: potency is the fitted concentration of half-maximal effect)
Method in brief: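 A 17beta-estradiol challenge was applied right after compound transfer to ER-alpha-UAS-bla HEK293 cells previously kept in charcoal-stripped serum. Plates stood 18 hr at 37C and 5% CO2; fluorescence was read following 2 hr FRET substrate loading at room temperature.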

[15] = target: Estrogen receptor (Homo sapiens) (UniProt P03372); test: qHTS assay to identify small molecule agonists of the estrogen receptor alpha (ER-alpha) signaling pathway using the BG1 cell line (AID 743079); note: nearly all actives have a fitted effect of over 20% in size; note: potency is the fitted concentration of half-maximal effect
[16] = qHTS assay to identify small molecule antagonists of the estrogen receptor alpha (ER-alpha) signaling pathway using the BG1 cell line (AID 743080; calls by dose curve;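 note: BG1 cells stimulated with 17beta-estradiol alongside compound; nearly all actives have a fitted effect of over 25% in size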; note: potency is the fitted concentration of half-maximal effect)
Method in brief: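 Luciferase inhibition measured with ONE-Glo after 30 min at RT in BG1Luc4E2 cells given test compounds and 17beta-estradiol for 21.5 h at 37 C; CellTiter-Fluor viability read in the same wells beforehand.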

[17] = target: Androgen receptor (Homo sapiens) (UniProt P10275); test: qHTS assay to identify small molecule agonists of the androgen receptor (AR) signaling pathway (AID 743036; active = well fitted activation curve with a large enough effect in the signal ratio in the repeat runs, with a control signal flat, not every such curve was filed as active; inconclusive = weak or mixed curves, or effect the other way; inactive = no such curve, though single readings can be large or run the other way; the % refers to the signal ratio)
Sequence of Androgen receptor (Homo sapiens) (P10275 whole entry, looked up): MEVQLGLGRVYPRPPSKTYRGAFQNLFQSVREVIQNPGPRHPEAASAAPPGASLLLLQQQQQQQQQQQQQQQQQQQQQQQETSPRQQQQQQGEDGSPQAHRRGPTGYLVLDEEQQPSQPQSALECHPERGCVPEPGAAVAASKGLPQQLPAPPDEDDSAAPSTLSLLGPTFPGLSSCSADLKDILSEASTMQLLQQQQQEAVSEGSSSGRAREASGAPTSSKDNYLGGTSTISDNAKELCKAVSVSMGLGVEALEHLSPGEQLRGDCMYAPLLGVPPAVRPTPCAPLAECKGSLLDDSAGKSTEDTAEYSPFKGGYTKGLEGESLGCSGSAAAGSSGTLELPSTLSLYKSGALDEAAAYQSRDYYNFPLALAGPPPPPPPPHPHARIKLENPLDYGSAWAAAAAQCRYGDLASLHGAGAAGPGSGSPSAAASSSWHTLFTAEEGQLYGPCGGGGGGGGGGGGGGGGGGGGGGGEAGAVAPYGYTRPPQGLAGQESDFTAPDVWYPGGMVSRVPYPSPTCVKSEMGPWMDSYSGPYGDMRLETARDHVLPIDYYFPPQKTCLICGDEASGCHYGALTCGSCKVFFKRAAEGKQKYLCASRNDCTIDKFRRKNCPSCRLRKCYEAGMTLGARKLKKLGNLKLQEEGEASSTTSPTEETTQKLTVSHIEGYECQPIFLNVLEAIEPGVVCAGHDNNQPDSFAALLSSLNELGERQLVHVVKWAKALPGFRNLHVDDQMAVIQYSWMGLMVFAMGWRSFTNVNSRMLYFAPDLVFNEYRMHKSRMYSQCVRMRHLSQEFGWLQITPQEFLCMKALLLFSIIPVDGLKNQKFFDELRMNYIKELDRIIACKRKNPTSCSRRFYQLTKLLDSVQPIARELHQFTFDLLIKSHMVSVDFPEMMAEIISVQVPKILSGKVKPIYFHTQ
Method in brief: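 Beta-lactamase under UAS control, stably integrated in HEK293 GripTite cells, reports receptor activation. After 16 h compound treatment, cells received FRET substrate for 2 h at room temperature before fluorescence reading.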

[18] = target: Androgen receptor (Homo sapiens) (UniProt P10275); test: qHTS assay to identify small molecule agonists of the androgen receptor (AR) signaling pathway using the MDA cell line (AID 743040; note: nearly all actives have a fitted effect of over 20% in size)
Method in brief: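 Cell-based luciferase reporter: MDA-kb2, MMTV promoter (AR + GR response elements). 16 h compound exposure at 37C; ONE-Glo, 30 min RT, luminescence.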

[19] = target: Androgen receptor (Homo sapiens) (UniProt P10275); test: qHTS assay to identify small molecule antagonists of the androgen receptor (AR) signaling pathway using the MDA cell line (AID 743042; note: nearly all actives have a fitted effect of over 55% in size; note: potency is the fitted concentration of half-maximal effect)
Method in brief: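 MDA-kb2 cells (human breast carcinoma, stably carrying an MMTV-luciferase reporter responsive to AR and GR) were plated at 3,000 cells/well and preincubated 5 hr at 37C, then given compound plus R1881 agonist for 16 h. ONE-Glo luminescence was read.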

Measured: Potency

[Hg+2].[I-].[I-]
inactive: [7]
active: [1] 1.37 µM | [2] 1.22 µM | [3] 21.9 µM | [4] 54.5 µM | [5] 1.54 µM | [6] 0.77 µM | [8] 43.6 µM | [9] 54.9 µM [inconclusive] | [10] 68.6 µM | [11] 8.63 µM | [12] 6.86 µM

CC(C)[C@H](C(=O)O[C@H](C#N)c1cccc(Oc2ccccc2)c1)c1ccc(Cl)cc1
inactive: [3] | [4] | [5] | [7] | [8] | [10] | [11] | [12]
active: [1] 43.2 µM | [2] 43.2 µM

CS(=O)(=O)c1ccc(C(=O)C2C(=O)CCCC2=O)c([N+](=O)[O-])c1
active: [2] 44 µM | [13] 45.6 µM | [5] 55.4 µM | [6] 69.8 µM
not listed: [1] | [8] | [12] | [17] | [18] | [19]
inactive: all other assays above

O=C(O)COc1nc(Cl)c(Cl)cc1Cl
active: [2] 57.4 µM
inactive: [4] | [6] | [7] | [14] | [9] | [15] | [16] | [10] | [11]

Nc1ccc(Sc2ccc(N)cc2)cc1
active: [9] 0.219 µM [inconclusive]
inactive: [3] | [5] | [6] | [7] | [14] | [16]

CCCCCCCCCCCCCCC(Br)C(=O)O (stereo unspecified)
active: [2] 24.3 µM | [5] 43.3 µM
inactive: [3] | [4] | [7] | [8] | [15] | [10] | [11] | [12]

CCN(CC)c1c([N+](=O)[O-])cc(C(F)(F)F)c(N)c1[N+](=O)[O-]
active: [1] 19.3 µM | [13] 17.2 µM | [9] 38.9 µM [inconclusive] | [11] 34.4 µM
inactive: [17] | [18] | [4] | [19] | [5] | [6] | [7] | [10]

CC(=O)/C=C/c1ccc2c(c1)OCO2
active: [2] 68.9 µM | [19] 61.4 µM
inactive: [3] | [18] | [4] | [7] | [8] | [9] | [15] | [10] | [11]

NNC(=O)c1ccccc1
active: [15] 19.9 µM
not listed: [2] | [13] | [17] | [18] | [19]
inactive: all other assays above

O=c1oc2ccccc2c(O)c1Cc1c(O)c2ccccc2oc1=O
active: [6] 11.4 µM
not listed: [8] | [9] | [13] | [14] | [15] | [16]
inactive: all other assays above

C=CCC1=C(C)C(OC(=O)C2C(C=C(C)C)C2(C)C)CC1=O (stereo unspecified)
active: [1] 10.3 µM | [2] 16.8 µM | [13] 18.7 µM | [5] 49.3 µM | [6] 25.8 µM | [14] 58.3 µM [fluorescent] | [8] 46.3 µM | [16] 36.4 µM | [11] 47.2 µM | [12] 25.8 µM
inactive: [7] | [9]

O=CC(Br)(Br)Br
active: [2] 24.3 µM | [3] 21.8 µM | [5] 19.3 µM | [6] 19.3 µM | [9] 21.8 µM [inconclusive] | [11] 10.8 µM | [12] 6.84 µM
inactive: [4] | [7] | [10]

C[C@]12CC[C@H]3[C@@H](CCC4=CC(=O)CC[C@@]43C)[C@@H]1CC[C@@H]2O
active: [1] 54.1 µM | [2] 30.4 µM | [6] 30.4 µM
inactive: [3] | [4] | [5] | [7] | [8] | [16] | [10] | [11] | [12]

CC(C)OC(=S)S
inactive: [4] | [5] | [7] | [14] | [8] | [9] | [16] | [10] | [12]
active: [1] 24.3 µM | [2] 27.3 µM | [3] 17.4 µM

CCC(C)(C)C(=O)OC1=C(c2ccc(Cl)cc2Cl)C(=O)OC12CCCCC2
active: [6] 54.5 µM | [15] 54.5 µM
not listed: [1] | [2] | [5] | [13] | [14] | [16]
inactive: all other assays above

CCCSP(=O)(OCC)SCCC
inactive: [3] | [17] | [18] | [4] | [6] | [7] | [10] | [11]
active: [1] 28.3 µM | [13] 39.9 µM
